{"source": "PubChem BioAssay (NCATS)", "note": "Results filed as inconclusive are left out. A call without a number means that no potency is given here. The source made the active and inactive calls. Calls come from the whole dose curve; as a rule, active = well fitted inhibition curve with a large enough effect; inconclusive = small, poorly fitted or top-dose-only effect; inactive = flat fitted curve, though single readings scatter.", "data": [{"tested_on": "Zika virus NS2B-NS3 protease", "test": "Primary screen GU AMC qHTS for Zika virus inhibitors (AID 1347154); note: nearly all actives have a fitted effect of over 70% in size", "details": "Zika NS2B-NS3 unlinked protease, AMC fluorogenic substrate; series mostly up to 54.1 µM", "summary_of_the_method": "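Fluorogenic AMC-substrate cleavage by noncovalent NS2B-NS3 protease complex (25 nM, pH 8.0 Tris buffer with Tween 20) followed for 15 minutes at room temperature (~20% conversion). Percent inhibition from ex340/em450 signal change, fitted by 4-parameter Hill equation.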", "values": [{"smiles": "C#C[C@]1(O)CC[C@H]2[C@@H]3CCC4=Cc5oncc5C[C@]4(C)[C@H]3CC[C@@]21C", "Potency": "inactive"}, {"smiles": "COc1ccc(/C=N/NC(=O)c2ccncc2)cc1OC", "Potency": "inactive"}, {"smiles": "CC(C)NCC(O)c1ccc2ccccc2c1", "note": "(centres undefined)", "Potency": "inactive"}, {"smiles": "CC(=O)Oc1ccc(C)cc1", "Potency": "inactive"}, {"smiles": "Cc1ccc2c(Br)cc(Br)c(O)c2n1", "Potency": "inactive"}, {"smiles": "CCNC(=O)NCc1cccc(Cl)c1", "Potency": "inactive"}, {"smiles": "C[N+]1(C)CCC(=C(c2ccccc2)c2ccccc2)CC1", "Potency": "inactive"}, {"smiles": "CN1CCN(C2=Nc3ccccc3Sc3ccc(Cl)cc32)CC1", "Potency": "inactive"}, {"smiles": "CC(=O)Nc1ccc(S(=O)(=O)Nc2ccc([N+](=O)[O-])cc2)cc1", "Potency": "inactive"}, {"smiles": "CCN(CC)CCNc1ccc(CO)c2sc3ccccc3c(=O)c12", "Potency": "inactive"}, {"smiles": "O=C(NC1CCN(CCc2c[nH]c3ccccc23)CC1)c1ccccc1", "Potency": "inactive"}, {"smiles": "O=C(O)CCc1nc2ccccc2[nH]1", "Potency": "inactive"}, {"smiles": "N#CCC(=O)NN", "Potency": "inactive"}, {"smiles": "CCCCCCCCCCCCCCC[C@H](O)[C@@H](N)CO", "Potency": "inactive"}, {"smiles": "CC(=O)Nc1ncc([N+](=O)[O-])s1", "Potency": "inactive"}, {"smiles": "CN(CCCN1c2ccccc2CCc2ccccc21)CC(=O)c1ccc(Cl)cc1", "Potency": "inactive"}, {"smiles": "Cc1cc(-c2ccccc2)nnc1NCCN1CCOCC1", "Potency": "inactive"}, {"smiles": "CC(O)Cn1cnc2c1c(=O)n(C)c(=O)n2C", "note": "(centres undefined)", "Potency": "inactive"}, {"smiles": "Cc1ccccc1OCC(O)CO", "note": "(centres undefined)", "Potency": "inactive"}, {"smiles": "Cc1cn([C@H]2C[C@H](F)[C@@H](CO)O2)c(=O)[nH]c1=O", "Potency": "inactive"}, {"smiles": "Cc1cc2c(OCC(CNC(C)(C)C)OC(=O)c3ccccc3)cccc2[nH]1", "note": "(centres undefined)", "Potency": "inactive"}, {"smiles": "NC1CCN(c2nc3c(cc2F)c(=O)c(C(=O)O)cn3-c2ccc(F)cc2F)C1", "note": "(centres undefined)", "Potency": "inactive"}, {"smiles": "COc1cc(NS(=O)(=O)c2ccc(N)cc2)ncn1", "Potency": "inactive"}, {"smiles": "CC(C)[C@@H]1CC[C@@H](C)CC1=O", "Potency": "inactive"}, {"smiles": "CCOC(=O)[C@H](CCc1ccccc1)N[C@@H](C)C(=O)N1[C@H](C(=O)O)C[C@@H]2CCC[C@@H]21", "Potency": "inactive"}, {"smiles": "CCCCNC(=O)NS(=O)(=O)c1ccc(N)cc1", "Potency": "inactive"}, {"smiles": "CCOC(=O)[C@@](C)(N)Cc1ccc(O)c(O)c1", "Potency": "inactive"}, {"smiles": "COc1ccc(-c2cc(C(F)F)nn2-c2ccc(S(N)(=O)=O)cc2)cc1F", "Potency": "inactive"}, {"smiles": "C#C[C@]1(O)CC[C@H]2[C@@H]3[C@H](C)CC4=C(CCC(=O)C4)[C@H]3CC[C@@]21C", "Potency": "inactive"}, {"smiles": "CCCN(CCc1cccs1)[C@H]1CCc2c(O)cccc2C1", "Potency": "inactive"}, {"smiles": "CCCCCCCCCCCCCC(=O)OC(C)C", "Potency": "inactive"}, {"smiles": "O=C(O)Cc1csc(-c2ccc(Cl)cc2)n1", "Potency": "inactive"}, {"smiles": "N=C(N)N1CCc2ccccc2C1", "activity change, negative = inhibition": "1.62% [at 4.99 µM] (inactive)"}, {"smiles": "O=C(O)C(Cc1cc(I)c(O)c(I)c1)c1ccccc1", "note": "(centres undefined)", "Potency": "inactive"}, {"smiles": "CN1CCN(c2cc3c(cc2F)c(=O)c(C(=O)O)cn3-c2ccc(F)cc2)CC1", "Potency": "inactive"}, {"smiles": "CCOc1ccccc1OCCN[C@H](C)Cc1ccc(OC)c(S(N)(=O)=O)c1", "Potency": "inactive"}, {"smiles": "CO[C@]12C[C@@H](COC(=O)c3cncc(Br)c3)CN(C)[C@@H]1Cc1cn(C)c3cccc2c13", "Potency": "inactive"}, {"smiles": "CCCCCCCCCCCCCCCCO", "Potency": "inactive"}, {"smiles": "NS(=O)(=O)c1ccc(Cl)c(S(N)(=O)=O)c1", "Potency": "inactive"}]}]}
